14 compounds from PubChem BioAssay (EPA / NIEHS) can be followed below.

Activity calls are given as the source filed them. Rule for the calls: active = hit-call score of the fitted dose curve at least 0.9, where 1 is the maximum; inactive = score below 0.9.

This experiment in a line: CCTE_Mundy_HCI_Cortical_NOG_NeuriteCount: CCTE's Neurite Outgrowth Assay in rat cortical cells for Neurite Count, Mundy Lab (AID 2284212).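 Note: cells fixed about two days after chemical exposure began.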 The procedure:
CCTE_Mundy_HCI_Cortical_NOG is a multiplexed, cell-based-readout assay that uses rat primary cortical cells with measurements taken at 50.33 hours after chemical dosing in a microplate: 96-well plate.CCTE_Mundy_HCI_Cortical_NOG_NeuriteCount is one of four components of the CCTE_Mundy_HCI_Cortical_NOG assay. It measures neurite outgrowth related to the number of neurites using High Content Imaging of fluorescently labelled markers.[…] Using a type of morphology reporter, loss -of-signal activity can be used to understand developmental effects.
Exposure starts 2 hours post-plating by adding 10 ul of the working solution to 90 ul of media in the wells for a 1/10 dilution. Forty-eight hours after chemical treatment cells are fixed by direct addition of 100 ul of warm (37C) Dulbecco's phosphate buffered saline (DPBS) fixative solution containing 8% paraformaldehyde, 8% sucrose, and 0.1% of 3 mg/ml Hoechst 33342 into each well. Primary antibodies are prepared by dilution in Immunocytochemical Staining Buffer (ISB), 10X Dulbecco's PBS, 0.1% Saponin, 5% Bovine Serum Albumin, 0.5% NaN3 (Sodium Azide) and betaIII-tubulin (rabbit anti-betaIII-tubulin, 1:800) followed by Alexa Fluor-488 secondary (1:500) to label neuronal cell bodies and neurites. A Cellomics ArrayScan VTi HCS Reader is used for automated image acquisition and analysis of neurite outgrowth.
`CCCCOC(=O)c1ccccc1C(=O)OCCCC`: the compound was called inactive.
On the same count and under the same terms, in the case of `CNC(=O)ON=CC(C)(C)SC` it was “inactive”; in that of `N#Cc1nn(-c2c(Cl)cc(C(F)(F)F)cc2Cl)c(N)c1S(=O)C(F)(F)F` (centres undefined), “inactive”.
The AC50 is the concentration giving half of the maximal activity seen. As for `COP(=S)(OC)Oc1nc(Cl)c(Cl)cc1Cl`, the AC50 is 25900 nM (active).
Regarding `C=CCC1=C(C)C(OC(=O)C2C(C=C(C)C)C2(C)C)CC1=O` (centres undefined), the call was inactive.
Still for that read-out and setting: to `COP(N)(=O)SC` (centres undefined) belongs “inactive”; to `C=CC1(C)OC(=O)N(c2cc(Cl)cc(Cl)c2)C1=O` (centres undefined), “inactive”; to `C=CCC1=C(C)[C@@H](OC(=O)[C@@H]2[C@@H](C=C(C)C)C2(C)C)CC1=O`, “inactive”.
Turning to `Cc1ccc(-c2c(Cl)nc(C#N)n2S(=O)(=O)N(C)C)cc1`, the half-maximal activity concentration (AC50) was 72900 nM (active).
Consider `CO/C=C(/C(=O)OC)c1ccccc1Oc1cc(Oc2ccccc2C#N)ncn1`, for which the concentration at half-maximal activity (AC50) is 2730 nM (active).
Still for that read-out and setting: to `CC(C)(C)c1ccc(CSc2cnn(C(C)(C)C)c(=O)c2Cl)cc1` belongs 7.68 nM (active); to `CN(C)C(=S)SSC(=S)N(C)C`, 73.3 nM (active).
Regarding `COC(=O)N(OC)c1ccccc1COc1ccn(-c2ccc(Cl)cc2)n1`, the concentration at half-maximal activity (AC50) is 141 nM (active).
Consider `CCCCNC(=O)n1c(NC(=O)OC)nc2ccccc21`, for which the compound was called inactive.
